19 molecules from PubChem BioAssay (EPA / NIEHS) can be followed below.

Records with an inconclusive call do not appear. Active and inactive are the calls of the source. The calls were made as follows, unless noted: active = hit-call score of the fitted dose curve at least 0.9, where 1 is the maximum; inconclusive = response in the unintended direction; inactive = score below 0.9.

For test [1], the target named is human RAR-related Orphan Receptor beta (RORb), RORB (gene 6096) (UniProt Q92753). Briefly: ATG_RORb_TRANS: Attagene TRANS-FACTORIAL HepG2 Assay for human RAR-related Orphan Receptor beta (RORb) (AID 2283010). Summed up:
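Read-out is reporter mRNA induction, quantified by RT-PCR with fluorescent capillary electrophoresis, 24 h post-dose in transiently transfected HepG2 expressing exogenous NR-Gal4 chimera. Activity fitted upward versus DMSO.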

Test [2] concerns the target Retinoic acid receptor RXR-alpha (Homo sapiens) (UniProt P19793). The test can be described thus: ATG_RXRa_TRANS: Attagene TRANS-FACTORIAL HepG2 Assay for human Retinoid X Receptor alpha (RXRa) (AID 2283012). Summed up:
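TRANS format reporting activity of exogenous RXRa-Gal4 chimera in transiently transfected HepG2, 24 h exposure. Reporter transcripts quantified by RT-PCR with capillary electrophoresis, with gain of signal scored relative to DMSO.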

For test [3], the target named is human Retinoid X Receptor beta (RXRb), RXRB (gene 6257) (UniProt P28702). The test can be described thus: ATG_RXRb_TRANS: Attagene TRANS-FACTORIAL HepG2 Assay for human Retinoid X Receptor beta (RXRb) (AID 2283013). Summed up:
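Readout is reporter transcript induction after 24 h dosing. It is measured by RT-PCR of total RNA followed by fluorescent capillary electrophoresis. HepG2 liver cells carry transfected multiple reporter units driven by an exogenous RXRb-Gal4 fusion; activity is relative to DMSO.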

Test [4] addresses human Thyroid Receptor alpha (THRa1), THRA (gene 7067) (UniProt P10827). Briefly: ATG_THRa1_TRANS: Attagene TRANS-FACTORIAL HepG2 Assay for human Thyroid Receptor alpha (THRa1) (AID 2283014). Summed up:
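HepG2 cells transiently transfected with multiplexed GAL4-UAS reporter units for exogenous chimeric THRa1-Gal4; reporter mRNA measured 24 h after dosing by RT-PCR, 6-FAM labelling, HpaI digestion and capillary electrophoresis. Gain-of-signal fitted versus DMSO baseline.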

Read-out in test [5]: E-selectin (Homo sapiens) (UniProt P16581)
The test can be described thus: BSK_3C_Eselectin: BioMAP Diversity Plus: 3C Assay for Eselectin Biomarker Activity (AID 2283015; active = hit-call score of the fitted dose curve at least 0.9, where 1 is the maximum; inactive = score below 0.9;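 also: cell surface E-selectin protein quantified by ELISA 24 h after dosing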). As to conditions: primary human endothelial cells (HUVEC); actives raise or lower the signal. The method in brief: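 Primary human umbilical vein endothelial cells (3C system) were dosed with chemical and cell-surface E-selectin measured by ELISA 24 h later. Bidirectional curve fitting used DMSO as negative control and baseline.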

Read-out in test [6]: Interleukin-1 alpha (IL1a), IL1A (gene 3552)
Briefly: BSK_BE3C_IL1a: BioMAP Diversity Plus: BE3C Assay for Interleukin-1 alpha (IL1a) Biomarker Activity (AID 2283016; active = hit-call score of the fitted dose curve at least 0.9, where 1 is the maximum; inactive = score below 0.9). As to conditions: primary human bronchial epithelial cells; actives raise or lower the signal. Summed up: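 IL-1a measured by ELISA after 24 h treatment of human primary bronchial epithelial cells, with gain or loss of signal fitted versus DMSO. Parallel cultures stained with SRB gauge overt cytotoxicity.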

Read-out in test [7]: Monocyte Chemoattractant Protein-1 (MCP1), CCL2 (gene 6347)
The test can be described thus: BSK_3C_MCP1: BioMAP Diversity Plus: 3C Assay for Monocyte Chemoattractant Protein-1 (MCP1) Biomarker Activity (AID 2283017; active = hit-call score of the fitted dose curve at least 0.9, where 1 is the maximum; inactive = score below 0.9). As to conditions: primary human endothelial cells (HUVEC); actives raise or lower the signal. The method in brief:
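Primary human umbilical vein endothelial cells (3C system) were exposed to test chemical for 24 h, after which MCP-1 was quantified by ELISA. Activity was fitted bidirectionally against DMSO as negative control and baseline.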

Read-out in test [8]: Monocyte Chemoattractant Protein-1 (MCP1), CCL2 (gene 6347)
The test can be described thus: BSK_4H_MCP1: BioMAP Diversity Plus: 4H Assay for Monocyte Chemoattractant Protein-1 (MCP1) Biomarker Activity (AID 2283018; active = hit-call score of the fitted dose curve at least 0.9, where 1 is the maximum; inactive = score below 0.9). As to conditions: primary human endothelial cells (HUVEC); actives raise or lower the signal. Summed up: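 ELISA of MCP-1 (CCL2) 24 h after chemical dosing of HUVEC in the BioMAP 4H system. Gain or loss versus DMSO fitted; parallel SRB staining (560 nm) tracked overt cytotoxicity.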

Read-out in test [9]: Human Leukocyte Antigen - DR isotype (HLADR), HLA-DRA (gene 3122)
Briefly: BSK_3C_HLADR: BioMAP Diversity Plus: 3C Assay for Human Leukocyte Antigen - DR isotype (HLADR) Biomarker Activity (AID 2283019; active = hit-call score of the fitted dose curve at least 0.9, where 1 is the maximum; inactive = score below 0.9;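 as to outcome: ELISA of cell-surface HLA-DR on HUVEC 24 h after dosing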). To be noted: primary human endothelial cells (HUVEC); actives raise or lower the signal. Summed up:
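Primary human umbilical vein endothelial cells (3C system) were dosed with compound and cell-surface HLA-DR was quantified by ELISA at 24 h. Activity was fitted bidirectionally against DMSO as negative control and baseline.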

Read-out in test [10]: Interleukin-8 (IL8), CXCL8 (gene 3576)
Briefly: BSK_3C_IL8: BioMAP Diversity Plus: 3C Assay for Interleukin-8 (IL8) Biomarker Activity (AID 2283020; active = hit-call score of the fitted dose curve at least 0.9, where 1 is the maximum; inactive = score below 0.9). As to conditions: primary human endothelial cells (HUVEC); actives raise or lower the signal. Summed up:
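IL-8 was measured by ELISA in HUVEC cultures 24 h after chemical dosing, with gain or loss of signal fitted relative to DMSO. Parallel SRB total-protein staining tracked overt cytotoxicity.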

Read-out in test [11]: Monokine induced gamma interferon (MIG), CXCL9 (gene 4283)
Briefly: BSK_3C_MIG: BioMAP Diversity Plus: 3C Assay for Monokine induced gamma interferon (MIG) Biomarker Activity (AID 2283021; active = hit-call score of the fitted dose curve at least 0.9, where 1 is the maximum; inactive = score below 0.9). To be noted: primary human endothelial cells (HUVEC); actives raise or lower the signal. The method in brief:
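ELISA measurement of MIG in human umbilical vein endothelial cells 24 h after treatment. Cytotoxicity tracked by SRB staining in parallel cultures; gain or loss of signal fitted relative to DMSO.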

Test [12] concerns the target human Vitamin D Receptor (VDR), VDR (gene 7421) (UniProt P11473). Briefly: ATG_VDR_TRANS: Attagene TRANS-FACTORIAL HepG2 Assay for human Vitamin D Receptor (VDR) (AID 2283022). The method in brief: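 HepG2 cells were transiently transfected with multiple GAL4-UAS reporter units, so signal reflects exogenous chimeric receptor-Gal4 activity. After 24 h compound exposure, reporter mRNA was measured by RT-PCR, fluorescent labelling and capillary electrophoresis, fitted for gain of signal versus DMSO.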

Test [13] can be described thus: BSK_3C_SRB: Viability Assessment in the BioMAP Diversity Plus: 3C Assay (AID 2283023; active = hit-call score of the fitted dose curve at least 0.9, where 1 is the maximum; inactive = score below 0.9;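 also: fitted both ways against DMSO so a hit may be signal rise or drop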). As to conditions: primary human endothelial cells (HUVEC). The method in brief: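 Primary human umbilical vein endothelial cells in the 3C system were read 24 h after compound dosing. Total protein was stained with 0.1% sulforhodamine B after 10% TCA fixation and read at 560 nm, with bidirectional fitting against DMSO as baseline.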

Read-out in test [14]: Matrix Metallopeptidase 1 (MMP1), MMP1 (gene 4312)
Briefly: BSK_BE3C_MMP1: BioMAP Diversity Plus: BE3C Assay for Matrix Metallopeptidase 1 (MMP1) Biomarker Activity (AID 2283024; active = hit-call score of the fitted dose curve at least 0.9, where 1 is the maximum; inactive = score below 0.9). To be noted: primary human bronchial epithelial cells; actives raise or lower the signal. The method in brief:
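ELISA measurement of MMP-1 after 24 h compound exposure of primary human bronchial epithelial cells. Changes in either direction fitted relative to DMSO; parallel SRB staining checked overt cytotoxicity.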

A short description of test [15]: BSK_3C_Vis: BioMAP Diversity Plus: 3C Assay for Morphology Visualization (AID 2283025; active = hit-call score of the fitted dose curve at least 0.9, where 1 is the maximum; inactive = score below 0.9;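 also: fitted both ways so gain or loss versus DMSO counts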;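 as to AC50: light microscopy image of cell morphology used as background control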). As to conditions: primary human endothelial cells (HUVEC). The method in brief:
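Light-microscopy visualization of HUVEC cultures at 24 h post-treatment, with DMSO as baseline for bidirectional fitting.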

Read-out in test [16]: Pselectin, SELP (gene 6403)
The test can be described thus: BSK_4H_Pselectin: BioMAP Diversity Plus: 4H Assay for Pselectin Biomarker Activity (AID 2283026; active = hit-call score of the fitted dose curve at least 0.9, where 1 is the maximum; inactive = score below 0.9). To be noted: primary human endothelial cells (HUVEC); actives raise or lower the signal. The method in brief: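 ELISA of surface P-selectin on HUVEC, 24 h after dosing, with parallel SRB staining (0.1% after 10% TCA fixation, 560 nm) for overt cytotoxicity. Activity fitted in both directions relative to DMSO.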

Test [17] in a line: BSK_4H_SRB: Viability Assessment in the BioMAP Diversity Plus: 4H Assay (AID 2283027; active = hit-call score of the fitted dose curve at least 0.9, where 1 is the maximum; inactive = score below 0.9;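 also: cells exposed to compound for 24 h before staining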;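 as to AC50: curves fitted both ways versus DMSO so AC50 may be loss or gain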). To be noted: primary human endothelial cells (HUVEC). Summed up:
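HUVEC, 24 h post-dose; 10% TCA fix, 0.1% SRB stain, A560 nm. Total protein = overt cytotoxicity, parallel to biomarker read. Bidirectional fit vs DMSO baseline.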

Test [18] is described as follows: BSK_BE3C_SRB: Viability Assessment in the BioMAP Diversity Plus: BE3C Assay (AID 2283028; active = hit-call score of the fitted dose curve at least 0.9, where 1 is the maximum; inactive = score below 0.9). To be noted: primary human bronchial epithelial cells. The method in brief: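 Human primary bronchial epithelial cells were exposed to test chemicals for 24 h. Total protein in parallel cultures was then measured by staining with 0.1% sulforhodamine B after 10% TCA fixation, with absorbance read at 560 nm. Activity was fitted bidirectionally against DMSO.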

Read-out in test [19]: Thrombomodulin, THBD (gene 7056)
Briefly: BSK_3C_Thrombomodulin: BioMAP Diversity Plus: 3C Assay for Thrombomodulin Biomarker Activity (AID 2283029; active = hit-call score of the fitted dose curve at least 0.9, where 1 is the maximum; inactive = score below 0.9). To be noted: primary human endothelial cells (HUVEC); actives raise or lower the signal. The method in brief:
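ELISA measurement of thrombomodulin on HUVEC surface 24 h after chemical dosing; activity fitted in both directions relative to DMSO vehicle.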

In test [20] the target is human RAR-related Orphan Receptor gamma (RORg), RORC (gene 6097) (UniProt P51449). The test can be described thus: ATG_RORg_TRANS: Attagene TRANS-FACTORIAL HepG2 Assay for human RAR-related Orphan Receptor gamma (RORg) (AID 2283011). Summed up: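 Readout: reporter transcript induction (RT-PCR, fluorescent primer extension, capillary electrophoresis) after 24 h compound exposure of transiently transfected HepG2 cells carrying a RORg-Gal4 chimera and GAL4-UAS reporters; DMSO served as baseline, with increasing signal fitted.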
human RAR-related Orphan Receptor gamma (RORg), RORC (gene 6097), sequence (P51449 whole entry, looked up, the tested form may be a part): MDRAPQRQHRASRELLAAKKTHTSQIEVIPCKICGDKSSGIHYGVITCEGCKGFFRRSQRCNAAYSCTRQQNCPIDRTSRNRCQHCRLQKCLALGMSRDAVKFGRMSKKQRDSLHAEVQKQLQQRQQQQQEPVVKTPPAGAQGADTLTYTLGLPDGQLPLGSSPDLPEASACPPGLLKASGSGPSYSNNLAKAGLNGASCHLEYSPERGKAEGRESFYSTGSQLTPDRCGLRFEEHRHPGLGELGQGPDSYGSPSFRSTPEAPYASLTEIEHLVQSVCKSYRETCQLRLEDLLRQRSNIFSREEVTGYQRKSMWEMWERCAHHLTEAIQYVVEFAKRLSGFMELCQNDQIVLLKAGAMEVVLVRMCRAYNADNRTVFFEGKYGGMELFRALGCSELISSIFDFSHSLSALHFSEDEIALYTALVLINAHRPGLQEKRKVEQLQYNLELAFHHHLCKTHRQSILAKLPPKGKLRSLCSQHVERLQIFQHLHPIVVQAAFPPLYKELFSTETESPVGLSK

human Retinoid X Receptor beta (RXRb), RXRB (gene 6257), sequence (P28702 whole entry, looked up, the tested form may be a part): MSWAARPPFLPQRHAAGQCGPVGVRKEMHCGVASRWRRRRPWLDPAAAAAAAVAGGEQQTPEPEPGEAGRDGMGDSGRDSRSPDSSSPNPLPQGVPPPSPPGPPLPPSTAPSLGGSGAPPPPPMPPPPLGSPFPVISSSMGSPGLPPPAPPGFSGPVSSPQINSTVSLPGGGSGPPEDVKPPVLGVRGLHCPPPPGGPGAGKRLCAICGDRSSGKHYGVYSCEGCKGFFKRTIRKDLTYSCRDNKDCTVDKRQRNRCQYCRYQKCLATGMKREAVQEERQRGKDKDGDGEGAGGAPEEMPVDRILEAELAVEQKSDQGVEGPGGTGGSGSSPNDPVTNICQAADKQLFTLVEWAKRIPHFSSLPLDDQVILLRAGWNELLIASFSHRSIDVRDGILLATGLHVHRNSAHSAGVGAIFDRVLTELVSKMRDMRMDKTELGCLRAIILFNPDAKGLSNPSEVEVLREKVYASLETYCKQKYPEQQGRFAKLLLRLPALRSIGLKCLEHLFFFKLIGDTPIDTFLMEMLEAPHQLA
human RAR-related Orphan Receptor beta (RORb), RORB (gene 6096), sequence (Q92753 whole entry, looked up, the tested form may be a part): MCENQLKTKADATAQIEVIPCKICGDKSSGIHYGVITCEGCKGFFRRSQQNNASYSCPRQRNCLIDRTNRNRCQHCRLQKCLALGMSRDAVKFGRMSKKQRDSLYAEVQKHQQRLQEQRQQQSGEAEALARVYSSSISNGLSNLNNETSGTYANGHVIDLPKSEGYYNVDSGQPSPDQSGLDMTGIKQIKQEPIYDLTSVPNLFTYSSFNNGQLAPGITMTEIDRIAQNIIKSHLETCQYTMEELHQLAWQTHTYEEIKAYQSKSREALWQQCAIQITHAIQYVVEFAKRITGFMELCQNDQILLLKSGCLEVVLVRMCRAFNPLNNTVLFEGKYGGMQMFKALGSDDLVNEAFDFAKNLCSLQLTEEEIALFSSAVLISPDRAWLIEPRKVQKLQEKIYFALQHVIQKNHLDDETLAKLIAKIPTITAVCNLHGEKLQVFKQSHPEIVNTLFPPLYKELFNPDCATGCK
Retinoic acid receptor RXR-alpha (Homo sapiens), sequence (P19793 whole entry, looked up, the tested form may be a part): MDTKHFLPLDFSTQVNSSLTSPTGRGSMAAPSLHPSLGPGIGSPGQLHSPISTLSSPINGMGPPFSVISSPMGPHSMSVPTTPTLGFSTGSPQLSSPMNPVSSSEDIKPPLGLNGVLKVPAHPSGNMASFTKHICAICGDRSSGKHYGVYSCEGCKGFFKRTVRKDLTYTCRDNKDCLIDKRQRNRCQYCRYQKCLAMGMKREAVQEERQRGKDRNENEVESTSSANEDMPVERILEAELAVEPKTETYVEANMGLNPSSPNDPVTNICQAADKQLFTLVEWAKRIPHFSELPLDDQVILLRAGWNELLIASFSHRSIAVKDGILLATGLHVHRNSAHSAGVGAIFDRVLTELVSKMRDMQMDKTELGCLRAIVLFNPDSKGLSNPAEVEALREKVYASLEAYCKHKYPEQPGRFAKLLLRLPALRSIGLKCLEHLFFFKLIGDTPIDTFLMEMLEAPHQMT
human Vitamin D Receptor (VDR), VDR (gene 7421), sequence (P11473 whole entry, looked up, the tested form may be a part): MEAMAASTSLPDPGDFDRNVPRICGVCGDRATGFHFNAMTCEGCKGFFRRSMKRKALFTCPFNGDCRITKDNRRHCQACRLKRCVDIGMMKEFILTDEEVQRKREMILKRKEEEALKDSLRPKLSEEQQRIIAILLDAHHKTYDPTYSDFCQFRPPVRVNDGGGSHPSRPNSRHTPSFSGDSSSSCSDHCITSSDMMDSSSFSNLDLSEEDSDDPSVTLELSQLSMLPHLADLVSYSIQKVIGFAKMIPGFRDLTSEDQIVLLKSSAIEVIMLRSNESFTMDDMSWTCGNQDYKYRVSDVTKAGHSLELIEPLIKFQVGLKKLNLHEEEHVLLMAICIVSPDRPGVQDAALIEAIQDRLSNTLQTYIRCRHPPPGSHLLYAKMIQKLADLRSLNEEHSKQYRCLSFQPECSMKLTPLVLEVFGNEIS
human Thyroid Receptor alpha (THRa1), THRA (gene 7067), sequence (P10827 whole entry, looked up, the tested form may be a part): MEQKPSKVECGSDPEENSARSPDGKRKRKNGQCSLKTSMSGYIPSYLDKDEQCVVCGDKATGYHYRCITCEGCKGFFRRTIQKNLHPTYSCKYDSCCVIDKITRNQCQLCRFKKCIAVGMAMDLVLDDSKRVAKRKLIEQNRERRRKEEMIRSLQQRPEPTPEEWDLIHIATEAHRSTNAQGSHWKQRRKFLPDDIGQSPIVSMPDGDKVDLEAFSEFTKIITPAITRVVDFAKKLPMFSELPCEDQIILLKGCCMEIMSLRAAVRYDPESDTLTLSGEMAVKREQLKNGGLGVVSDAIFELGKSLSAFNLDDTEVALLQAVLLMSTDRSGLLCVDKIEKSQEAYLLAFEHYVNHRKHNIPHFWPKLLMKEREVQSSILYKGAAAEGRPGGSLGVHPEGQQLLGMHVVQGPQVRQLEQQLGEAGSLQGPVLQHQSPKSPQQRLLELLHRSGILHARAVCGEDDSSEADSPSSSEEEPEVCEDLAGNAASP
E-selectin (Homo sapiens), sequence (P16581 whole entry, looked up): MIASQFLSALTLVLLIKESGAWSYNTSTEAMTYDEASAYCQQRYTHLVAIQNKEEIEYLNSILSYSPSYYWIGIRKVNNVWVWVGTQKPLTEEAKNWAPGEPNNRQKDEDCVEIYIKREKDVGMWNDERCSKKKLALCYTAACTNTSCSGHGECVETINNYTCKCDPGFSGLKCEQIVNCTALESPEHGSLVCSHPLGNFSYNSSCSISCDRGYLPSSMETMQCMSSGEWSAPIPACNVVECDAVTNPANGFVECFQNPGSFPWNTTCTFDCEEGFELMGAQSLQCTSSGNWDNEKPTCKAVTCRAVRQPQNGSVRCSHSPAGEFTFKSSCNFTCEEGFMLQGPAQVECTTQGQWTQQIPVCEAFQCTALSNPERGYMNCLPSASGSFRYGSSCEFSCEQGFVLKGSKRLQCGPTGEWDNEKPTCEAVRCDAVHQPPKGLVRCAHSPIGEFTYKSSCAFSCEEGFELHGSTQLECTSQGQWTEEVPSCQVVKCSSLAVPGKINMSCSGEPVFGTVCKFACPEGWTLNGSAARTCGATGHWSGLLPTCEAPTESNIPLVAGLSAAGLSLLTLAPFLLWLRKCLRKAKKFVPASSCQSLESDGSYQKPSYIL

On to `O=C(O)c1cc(O)c2ccccc2c1O`, for which the outcome in test [1], in test [2], in test [3] and in test [4] was inactive.

As for `CCc1cccc(C)c1N(C(=O)CS(=O)(=O)O)C(C)COC` (stereo unspecified), the result in test [1], in [3], in test [4], in test [5], in test [6] and in [7] was inactive. The result in test [8], in [9], in test [10], in [11], in test [12] and in [13] was inactive. Besides, the outcome in test [14], in [15], in [16], in test [17], in [18] and in [19] was inactive.

On to `CC(C)(CO)COC(=O)C(C)(C)CO`, for which the call in test [1], in test [4] and in test [12] was inactive.

On to `CC(=O)C(C)C`, for which the result in [1] and in test [12] was inactive.

As for `CC(C)(c1ccccc1)c1ccc(Nc2ccc(C(C)(C)c3ccccc3)cc2)cc1`, the molecule was classed as inactive in test [1] and in [3].

On to `CCCCCCCC(=O)OCC(COC(=O)CCCCCCC)OC(=O)CCCCCCC`, for which the result in test [1] and in test [4] was inactive.

As to `CCC(=O)C1CC(C(C)C)CC=C1C` (stereo unspecified), the molecule was called inactive in test [20] and in test [2].

With `CCC(C)c1ccccc1` (stereo unspecified), the result in test [1], in test [3], in [4] and in test [12] was inactive.

In the case of `c1ccc2cnccc2c1`, the molecule was called inactive in test [1], in [2], in [4] and in test [12].

As for `CCCCCC[C@@H](O)C/C=C\CCCCCCCC(=O)OCC(O)CO` (stereo partly specified), the outcome in test [1], in test [2], in test [4] and in test [12] was inactive. For the same molecule, the AC50 in [3] was 85 µM (active).

On to `CCOC(=O)CC(=O)c1ccccc1`, for which the molecule was classed as inactive in test [20].

Turning to `CCCSSCCC`, the outcome in [20] and in test [2] was inactive.

As for `Nc1ccc(Cl)c(N)c1`, the molecule was classed as inactive in test [1], in test [2], in [3] and in test [4].

Take `CC1=CC=C(C(C)C)CC1`: the molecule was called inactive in test [1], in test [2], in test [3], in test [6], in [7] and in [8]. For the same molecule, the outcome in test [9], in test [10], in test [11], in test [13], in test [14] and in test [15] was inactive. Moreover, the result in test [16], in test [17], in test [18] and in test [19] was inactive.

Regarding `COC(=O)CC(C)CCC=C(C)C` (stereo unspecified), the call in [1], in [3] and in [12] was inactive.

As to `C=CCCCCCCCCOC(C)=O`, the result in test [20], in [2], in [3] and in [4] was inactive.

Regarding `Cn1cccc1`, the molecule was called inactive in test [20], in test [2] and in [3].

Turning to `O=C(C=Cc1ccccc1)OCCc1ccccc1`, the result in test [20], in [2], in test [3], in test [4] and in [12] was inactive.

With `CC(C)c1cccc(C(C)C)c1N`, the molecule was classed as inactive in test [20], in test [2], in [5], in test [6], in test [7] and in test [8]. In addition, the outcome in test [10], in test [11], in test [13], in [14], in test [16] and in [18] was inactive. Moreover, the result in test [19] was inactive. Also, the AC50 in test [3] is 71.2 µM (active); in test [9], 38.2 µM (active); in test [15] it was 37.5 µM (active); in test [17], 33.5 µM (active).
